Results: PubChem BioAssay AID602413 (Johns Hopkins Ion Channel Center, 2012)
About 150 (12%) of roughly 1,200 compounds were called active.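 How the source made its calls: active means ratio at least 3 SD above the weak peptide control, stable starting fluorescence, no direct agonism earlier; inactive means the rest.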 The full list was thinned out, with actives kept by preference.

These compounds were tested against Mas-related G-protein coupled receptor member X1 (Homo sapiens) (UniProt Q96LB2) (assay: allosteric enhancers of human MrgX1 signaling – HEK293 cells, Fluo-4 calcium flux, confirmation (AID 602413;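 further: compound followed by low BAM8-22 agonist challenge near EC20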)). Conditions: MrgX1-HEK293, Fluo-4 calcium fluorescence, FDSS; at 10 µM; hits give high values.
Chain of Mas-related G-protein coupled receptor member X1 (Homo sapiens) (Q96LB2 whole entry, looked up): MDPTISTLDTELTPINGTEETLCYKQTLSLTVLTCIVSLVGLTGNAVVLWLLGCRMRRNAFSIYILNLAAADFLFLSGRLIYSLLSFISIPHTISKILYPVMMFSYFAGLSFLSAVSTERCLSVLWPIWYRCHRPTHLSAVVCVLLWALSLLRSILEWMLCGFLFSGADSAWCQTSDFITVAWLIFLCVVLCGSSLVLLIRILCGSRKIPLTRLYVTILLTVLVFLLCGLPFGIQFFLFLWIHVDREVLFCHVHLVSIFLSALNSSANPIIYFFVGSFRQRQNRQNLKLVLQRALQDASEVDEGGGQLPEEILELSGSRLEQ

Compound	activation (ratio percentage)
C=CCN1C(=O)C2(C(C(=O)OCC)=C(N)Oc3c2c(=O)oc2ccccc32)c2ccccc21 (stereo unspecified)	29.5% (active)
